Hit rate of the full screen: of about 52,000 compounds, about 4,300 (8.3%) were called active. No stated cut-off is given here; in the data, active means survival mostly below about 52% (no sharp cut-off); inactive means mostly above about 56%. Shown is part of a subset that was picked to be rich in actives.
System: DeltatarO mutant
Test: S. aureus survival, RN4220 and DeltatarO strains – OD600, teichoic acid synthesis inhibitors, primary screen (AID 463173)
Details: S. aureus RN4220 wild type/DeltatarO growth, OD600, 18 h, active compounds read low, screened at 18.75 µg/mL (by protocol)

| SMILES | survival |
| --- | --- |
| COc1ccc(Cl)cc1-n1c(CCC(=O)O)ccc1-c1ccc(C)cc1 | 73% (inactive) |
| Cn1cnc2c(=O)oc3ccc(S(=O)(=O)N4CCN(c5cccc(Cl)c5)CC4)cc3c21 | -5% (active) |
| Cc1ccc(C)c(S(=O)(=O)c2nnn3c2nc(Nc2ccc(C)c(C)c2)c2sccc23)c1 | 77% (inactive) |
| COC(=O)c1ccc(NC(=O)c2cc3cc4ccc(OC)c(Cl)c4nc3s2)cc1 | 98% (inactive) |
| CCOc1ccc(CCNC(=O)c2cc3c(=O)n(C)c4ccccc4c3s2)cc1OCC | 56% (inactive) |
| COc1ccc(C(=O)Nc2ccc(N3CCOCC3)c(C(F)(F)F)c2)cc1OC | 91% (inactive) |
| CS(=O)(=O)N(CC(=O)NCc1ccncc1)c1ccccc1 | 85% (inactive) |
| CC1CCCCN1CCCNC(=O)c1cc(Sc2ccc(Cl)cc2)nc2ccccc12 (stereo not given) | 94% (inactive) |
| COc1ccc(OC)c(C2CC(=O)Nc3c2c(=O)[nH]c2nc4ccccc4n32)c1 (stereo not given) | 164% (inactive) |
| Cc1ccc(NC(=O)N2CC3CCCN3c3ccccc32)cc1C (stereo not given) | -4% (active) |
| CCN(CC)c1ccc(C(=O)N2CCC(c3c[nH]c4ccccc34)(c3c[nH]c4ccccc34)CC2)cc1 | 104% (inactive) |
| Cc1ccc(CCNC(=O)Cn2nc(-c3ccc(C)cc3)ccc2=O)cc1 | 0% (active) |
| O=C(Nc1nnc(S(=O)(=O)N2CCOCC2)s1)c1cccc(F)c1 | 80% (inactive) |
| COc1ccccc1C(=O)NC(=O)Nc1ccc(-c2cc(C(F)(F)F)nn2-c2ccccc2)cc1 | 30% (active) |
| COc1ccc(C2=NC(c3ccncc3)=Nc3ccc(Br)cc3N2)cc1 | 82% (inactive) |
| CC1(c2ccc(Cl)cc2)NC(=O)CS1 (stereo not given) | 96% (inactive) |
| COc1ccc(C)cc1NS(=O)(=O)c1c(C(=O)N2CCC(C)CC2)c(C)n(C)c1C | 89% (inactive) |
| Cc1ccc(NC(=O)Cn2c(=O)n(Cc3ccc(C(=O)NCc4ccc5c(c4)OCO5)cc3)c(=O)c3ccccc32)cc1 | 102% (inactive) |
| COc1cc(C2CC(=O)N(Cc3ccc(F)cc3)c3ccccc3S2)cc(OC)c1OC (stereo not given) | 75% (inactive) |
| COc1ccc(NC(=O)CCc2c(C)nc3c(c2C)c(=O)n(C)c(=O)n3C)c(OC)c1 | 100% (inactive) |
| COc1ccc2oc(=O)c(C(=O)Nc3ccc(O)cc3)cc2c1 | 98% (inactive) |
| Cc1ccccc1NC(=O)c1oc2c(c1C)-c1nn(Cc3cccc(Cl)c3)cc1CC2 | 35% (active) |
| Cc1cc(C)cc(NC(c2cccc(Cl)c2)c2nnc(-c3ccccc3)o2)c1 (stereo not given) | 92% (inactive) |

| SMILES | survival |
| --- | --- |
| CCOC(=O)c1ccc(NC(=O)CC2C(=O)N(c3cccc(C)c3)C(=O)N2CCOC)cc1 (stereo not given) | 74% (inactive) |
| COc1ccc(C2C=C(c3ccccc3)Nc3nc(NC(C)=O)nn32)cc1 (stereo not given) | 53% (inactive) |
| Cc1ccc2nc(-c3ccc(F)cc3)c(NC(C)(C)CC(C)(C)C)n2c1 | 12% (active) |
| O=C1CC(c2ccc(Br)cc2)c2c(ccc3ccccc23)N1 (stereo not given) | 32% (active) |
| CCCSc1nnc2[nH]c(=O)cc(C)n12 | 124% (inactive) |
| Cc1nc2c(-c3ccc(F)cc3)c(C)nn2c(C)c1CCC(=O)NCc1ccc(F)cc1 | 78% (inactive) |
| CN(C(=O)C1CCCN(c2ncnc3c2nc2n3CCCCC2)C1)c1ccccc1F (stereo not given) | 81% (inactive) |
| COc1ccccc1NC(=O)CCn1nc(-c2ccccc2)c2ccccc2c1=O | 42% (active) |
| Cc1ccc(-c2nc(S(=O)(=O)c3ccc(C)cc3)c(SCC(=O)Nc3ccc(F)cc3)o2)cc1 | 58% (inactive) |
| Cc1ccc(CNc2nc(-c3ccco3)nn2S(C)(=O)=O)cc1 | 113% (inactive) |
| Cc1cc(NS(=O)(=O)c2ccc(NC(=O)COc3ccc(Cl)cc3)cc2)nc(C)n1 | 54% (inactive) |
| COc1ccc(Cl)cc1NS(=O)(=O)c1cc(Br)cc2c1N(C(=O)C1CC1)CC2 | 55% (active) |
| COC(=O)C1(C)NC(c2ccc(OC)cc2)C2C(=O)N(c3ccccc3)C(=O)C21 (stereo not given) | 80% (inactive) |
| COc1ccc(OCc2nc3ccccc3n2Cc2ccc(C(C)(C)C)cc2)cc1 | -9% (active) |
| Cc1ccc(CSc2nnc3[nH]c(=O)cc(C)n23)cc1 | 71% (inactive) |
| COc1cccc(NC(=O)CSc2c3c(nc4ccccc24)CCCC3)c1 | 43% (active) |
| Cn1nc(-c2ccc(C(=O)Nc3cccc(C(F)(F)F)c3)cc2)c2ccccc2c1=O | 57% (inactive) |
| O=C(CCCCCn1c(=O)c2sccc2n(CC(=O)Nc2cccc(Cl)c2)c1=O)NCc1ccc2c(c1)OCO2 | 57% (inactive) |
| Cc1ccc(-c2nc3cc(Cl)ccc3o2)cc1NC(=O)c1cc([N+](=O)[O-])ccc1N1CCOCC1 | 57% (inactive) |
| O=C1CN(C(=O)c2ccc(Cl)cc2Cl)C(c2ccc(F)cc2)c2cc(F)ccc2N1 (stereo not given) | 65% (inactive) |
| Cc1ccc(-c2cc(C(F)(F)F)c(C#N)c(SCC(=O)O)n2)cc1 | 66% (inactive) |
| Cc1nn(C(C)(C)C)c(OC(=O)C(C)(C)C)c1Sc1ccccc1 | -10% (active) |
| CCc1ccc(S(=O)(=O)c2cn(C)c3cc(OC)c(OC)cc3c2=O)cc1 | 121% (inactive) |

| SMILES | survival |
| --- | --- |
| CCOC(=O)c1c(NC(=O)c2cc3nc(-c4ccc(Br)cc4)cc(C(F)(F)F)n3n2)sc(C(C)=O)c1C | 83% (inactive) |
| Cc1ccc(NC(=O)CSc2nc(=O)n(Cc3ccncc3)c3c2CCC3)cc1Cl | 80% (inactive) |
| COc1ccc(-c2cn3c(n2)sc2cc(C(=O)NCCc4ccccc4)ccc23)cc1 | 86% (inactive) |
| COc1cccc(-c2cn3c(n2)sc2cc(C(=O)NCCc4ccccc4)ccc23)c1 | 38% (active) |
| COc1ccc(Cl)cc1NC(=O)c1noc2c1CCc1ccccc1-2 | 71% (inactive) |
| CCN1CCN(c2cc(C)c3cc(NC(=O)c4cccc(C(F)(F)F)c4)ccc3n2)CC1 | 63% (inactive) |
| Cc1cccc(NC(=O)NC2CC3CCCC(C2)N3CC(C)C)c1 (stereo not given) | 94% (inactive) |
| N#Cc1nc(-c2ccc(COc3ccc(Cl)cc3)o2)oc1N1CCCCC1 | 49% (inactive) |
| Cc1cc2c(cc1NS(=O)(=O)c1ccc(NC(=O)CC(C)C)cc1)n(C)c(=O)c(=O)n2C | 86% (inactive) |
| Nc1nnc(SCc2ccccc2)s1 | 49% (active) |
| O=C(NCCc1ccc(Cl)cc1)C(=O)NCC(c1ccc2c(c1)OCO2)N1CCOCC1 (stereo not given) | 117% (inactive) |
| CC(C)Nc1nc2c(-c3cccc(Br)c3)nnn2c2ccccc12 | 69% (inactive) |
| O=C(NC1CC(=O)N(c2ccc(Cl)cc2)C1)c1ccc2c(c1)OCO2 (stereo not given) | 78% (inactive) |
| O=C(O)c1cccc(N2C(=O)c3cccnc3C2=O)c1 | 83% (inactive) |
| CCOC(=O)CSc1nc2sc3c(c2c(=O)n1-c1ccc(OC)cc1)CC(C(C)C)OC3 (stereo not given) | 73% (inactive) |
| COc1ccc(CNC(=O)c2cccn2-c2nnc(N3CCCC3)s2)c(OC)c1 | 91% (inactive) |
| CCc1ccc(-c2cn3c(n2)sc2cc(C(=O)NC4CCCCC4)ccc23)cc1 | 87% (inactive) |
| CCC(=O)Oc1c(Sc2ccc(C)cc2)c(C)nn1-c1ccccc1 | 71% (inactive) |
| CC(C)C(=O)Nc1nnc(S(=O)(=O)N2c3ccccc3CC2C)s1 (stereo not given) | 87% (inactive) |
| COc1cccc(OCc2nc3ccccc3n2CCOc2cccc(C)c2)c1 | 44% (active) |
| Cc1nc2ccn(Cc3cccnc3)c(=O)c2cc1C(=O)NCc1ccc(Cl)cc1 | 69% (inactive) |
| O=C(c1cccs1)N1CCCc2cc(NS(=O)(=O)c3cc(F)ccc3F)ccc21 | 73% (inactive) |
| CCOc1ccc(NC(=O)c2oc3ccccc3c2NC(=O)C2CCCCC2)cc1 | 103% (inactive) |

| SMILES | survival |
| --- | --- |
| CCN(C(=O)c1cc2c(=O)oc3ccccc3c2s1)c1ccc(C)c(C)c1 | 15% (active) |
| CCN1CCN(C(c2ccccc2)c2c(O)cc(C)n(CCOC)c2=O)CC1 (stereo not given) | 84% (inactive) |
| Cc1ccc(C(=O)NCCC(C)C)cc1NC(=O)c1nsc2ccccc12 | 73% (inactive) |
| CCOc1ccccc1NC(=O)c1c(NC(=O)c2cccc(C)c2)sc2c1CCCC2 | 76% (inactive) |
| CCOc1ccc(NC(=O)CN(c2ccccc2OCC)S(=O)(=O)c2ccccc2)cc1 | 48% (inactive) |
| O=C(CCNS(=O)(=O)c1ccc2c(c1)CCCC(=O)N2)NCc1ccccc1Cl | 87% (inactive) |
| CC(CCc1ccccc1)NC(=O)Cn1c(=O)nc(-c2ccccc2)c2ccccc21 (stereo not given) | 99% (inactive) |
| Cc1ccc(CSc2ccc(-c3cccs3)nn2)cc1 | 89% (inactive) |
| Cc1ccc(-n2ncc(C(=O)NCc3ccco3)c2C2CCN(C(=O)OC(C)(C)C)CC2)cc1 | 94% (inactive) |
| Cc1ccc(CNC(=O)CSc2c3c(nc4ccc(Cl)cc24)CCCC3)cc1 | 76% (inactive) |
| CCOC(=O)Nc1ccc2c(c1)OCO2 | 79% (inactive) |
| CC(C)(C)n1nnnc1CN1CCC(NC(=O)Nc2ccc(F)cc2)CC1 | 102% (inactive) |
| CN(C)c1ccc(CNS(=O)(=O)c2ccc3[nH]c4c(c3c2)CCCCC4)cc1 | 84% (inactive) |
| Cc1ccccc1NC(=O)Cn1cc(S(=O)(=O)N2CCCC2)c(S(=O)(=O)N2CCCC2)c1 | 90% (inactive) |
| Oc1c(C(c2ccc(Cl)cc2Cl)N2CCCC2)sc2nc(-c3ccco3)nn12 (stereo not given) | 68% (inactive) |
| Cc1ccc(N2CCN(c3nc4ccccc4c4nnc(C)n34)CC2)c(C)c1 | 101% (inactive) |
| CCOc1ccc(NC(=O)CCNS(=O)(=O)c2cccs2)cc1 | 51% (inactive) |
| COc1ccc(C)cc1-n1cnc2cc(C(=O)NC3CCCC3)ccc21 | 119% (inactive) |
| CCc1cccc(C)c1NC(=O)C(CC)Sc1nncn2c1cc1occc12 (stereo not given) | 53% (active) |
| CCc1nc2ccccc2n1CCCCOc1cccc(C)c1 | -2% (active) |
| COc1ccc(-n2nnc(-c3nsc(NC(=O)c4ccc(C)c(C)c4)n3)c2C)cc1Cl | 126% (inactive) |

From PubChem BioAssay AID463173 (ICCB-Longwood Screening Facility, Harvard Medical School, 2010)
